Rows were chosen to be rich in hits. Some 2.3% of all compounds tested hit in one or more screens of this group.
M1 ag = agonists of human M1 muscarinic receptor | P11229 | CHO-K1 hM1, Fluo-8 calcium fluorescence, agonist mode; 0% DMSO, 100% acetylcholine EC100 | activation, % at 3 µM | hit rate 0.33% among 360,000 | AID 588814;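 active = activation above the run's mean compound activation plus 3 SD, cut at about 16% in these data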;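 also: peak over basal fluorescence ratio within a 140 s kinetic read after compound addition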
Target sequence (P11229 whole entry, looked up): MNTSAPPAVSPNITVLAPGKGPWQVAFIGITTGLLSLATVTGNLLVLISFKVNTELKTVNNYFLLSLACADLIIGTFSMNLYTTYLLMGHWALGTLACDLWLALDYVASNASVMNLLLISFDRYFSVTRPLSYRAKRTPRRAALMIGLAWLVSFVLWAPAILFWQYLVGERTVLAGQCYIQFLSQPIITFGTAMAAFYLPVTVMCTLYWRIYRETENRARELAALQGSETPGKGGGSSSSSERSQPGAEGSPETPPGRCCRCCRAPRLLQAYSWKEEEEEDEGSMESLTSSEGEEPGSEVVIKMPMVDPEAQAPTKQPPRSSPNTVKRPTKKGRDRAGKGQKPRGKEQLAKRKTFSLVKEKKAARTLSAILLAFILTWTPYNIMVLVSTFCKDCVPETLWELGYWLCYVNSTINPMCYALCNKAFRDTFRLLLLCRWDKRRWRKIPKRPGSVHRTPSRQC
M1 PAM = potentiates human M1 receptor response to acetylcholine | P11229 | CHO-K1 hM1, Fluo-8 calcium fluorescence, ACh EC20; 0% = ACh EC20, 100% = maximal ACh | activation, % at 3 µM | hit rate 0.088% among 360,000 | AID 588819; in the data active = activation above about 19%, passing the limit was not always enough
CHO-K1 Ca antag = M1 antagonist counterscreen hit in parental CHO-K1 cells; ATP-induced calcium, Fluo-8 fluorescence; inhibition, % at 3 µM; hit rate 0.6% among 360,000; AID 602250;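 active = inhibition above a per-plate cutoff, the plate's mean sample inhibition plus 3 SD, cut at about 24% in these data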
M1 ag parental = M1 agonist counterscreen hit in parental CHO-K1 cells | Fluo-8 calcium fluorescence; scaled to maximal ATP response, vehicle zero | activation, % at 3 µM | hit rate 0.48% among 360,000; in the data active = activation above about 15%;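 also: untransfected CHO-K1 host cells lacking M1 receptor as counterscreen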
M1 PAM parental = M1 PAM counterscreen hit in parental CHO-K1 cells | ATP EC20, Fluo-8 calcium fluorescence; 0% at ATP EC20, 100% at ATP max | activation, % at 3 µM | hit rate 0.02% among 360,000 | AID 602247;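 active = activation above the run cutoff, the mean activation of all test compounds plus 3 SD, cut at about 40% in these data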;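 also: peak over basal fluorescence ratio in a 140 s read after ATP addition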
M1 antag = blocks human M1 muscarinic receptor | P11229 | CHO-K1 hM1, Fluo-8 calcium fluorescence, ACh EC80 antagonist | inhibition, % at 3 µM | hit rate 1.3% among 360,000 | AID 588852;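 active = percent inhibition above its own plate's cutoff, namely the mean of that plate's compound wells plus 3 SD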;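 also: peak over basal fluorescence ratio during 140 s after agonist addition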
Numbers stand for hits; i = inactive; nt = no result shown.

SMILES | M1 ag | M1 PAM | CHO-K1 Ca antag | M1 ag parental | M1 PAM parental | M1 antag
O=C(NCCc1ccc(Cl)cc1)c1ccc(CS(=O)Cc2ccccc2Cl)o1 (stereo unspecified) | i | i | i | i | i | 37
CC[n+]1ccccc1/C=C1\Sc2ccc(C)cc2N1C | i | i | i | i | i | i
COC(C[C@H]1O[C@@H]1[C@H](O)COCc1ccccc1)OC | i | i | i | i | i | i
CN(C)S(=O)(=O)c1cccc(NC(=O)CNc2cccc(S(=O)(=O)N3CCCCC3)c2)c1 | i | i | i | i | i | i
O=C(CSC1=NS(=O)(=O)c2cc(Cl)ccc2N1)NCc1ccc(F)cc1 | i | i | 30 | i | i | i
COc1ccc(CNC(=O)COC(=O)c2cc3ccccc3o2)cc1 | i | i | i | i | i | 28.9
C[C@@H]1CN([C@@H](C)CO)C(=O)CCCn2cc(nn2)CO[C@H]1CN(C)S(=O)(=O)c1cccs1 | i | i | i | i | i | i
CC12CCC3(CO)COC(c4ccccc4O1)C2C3 (stereo unspecified) | i | i | i | i | i | i
CCS(=O)(=O)N1Cc2ccccc2CC1C(=O)Nc1nc(C)cs1 (stereo unspecified) | i | i | 32 | i | i | i
CN(C)CCCN1c2ccccc2Sc2ccc3ccccc3c21 | i | i | i | i | i | 82.1
COc1ccc([C@H]2CC(=O)C[C@@H](CCn3cc(CCc4ccccc4)nn3)O2)cc1 | nt | nt | i | i | i | nt
CCn1c(=O)c(C(=O)CN2CCCc3ccccc32)c(N)n(Cc2ccccc2)c1=O | i | i | i | i | i | 22.2
Cc1cccc(CSC(Nc2ccc(F)cc2)=C(C#N)C#N)c1 | i | i | 28 | i | i | i
COC(=O)c1ccc(CSc2ccc3nnc(-c4cccc(F)c4)n3n2)o1 | i | i | i | i | i | 38
CC1(C(=O)NCc2ccccc2)CCC(=O)N1CCCn1ccnc1 (stereo unspecified) | i | i | i | i | i | i
OCCCCNCc1ccc(OCc2ccc(Cl)cc2Cl)cc1 | i | i | i | i | i | 35
CCCc1nc2c3ccccc3ccn2c1CC1CCCCC1 | i | i | i | i | i | i
CCOC(=O)C1CCCN(CCC(=O)Nc2ccc(Br)cc2)C1 (stereo unspecified) | i | i | i | i | i | i
COC(=O)[C@]12CCCCC=C1N(Cc1cccc3ccccc13)C(=O)[C@H](CC(=O)NCCc1ccccc1OC)C2 | nt | nt | i | i | i | nt
C[N+]1(CC(=O)OC2CCCCCCCCCCC2)CCCC1 | i | i | i | i | i | 69
CCc1ccc(CCC(=O)Nc2sc3c(c2C#N)CCCC3)o1 | i | i | i | i | i | i
Cc1sc2ncnc(N3CCC(C(=O)NNC(=O)COc4ccccc4Cl)CC3)c2c1C | i | i | i | i | i | 32
O=C(Nc1cccc(NC(=O)c2ccccc2Cl)c1)c1ccc(F)cc1 | i | i | 24.8 | i | i | i
CCOC(=O)C1CCN(C(=O)COc2ccc(Cl)cc2C)CC1 | i | i | i | i | i | i
C[C@@H]1CN([C@H](C)CO)C(=O)CCCn2cc(nn2)CO[C@H]1CN(C)S(=O)(=O)c1cccs1 | i | i | 32 | i | i | i
CCN(CC)C(=O)C1=C(C)N(Cc2ccc(F)cc2)C(=O)C(CC(=O)NCCCN(C)C)C1 (stereo unspecified) | i | i | i | i | i | i
CC[C@@H](C)[C@@H]1CN([C@@H](C)CN2CCC[C@H]2CN2C(N)=NC[C@@H]2Cc2ccccc2)C(=N)N1CCCC1CCCC1 | i | i | i | i | i | 76.0
COc1ccc(CNC(=O)CC[C@H]2O[C@@H](n3cnc4c(NC(=O)c5ccccc5)ncnc43)[C@H](O)[C@@H]2O)cc1 | i | i | i | i | i | i
O=C(CSC1=NS(=O)(=O)c2cc(F)ccc2N1)NCc1ccccc1 | i | i | i | i | i | i
